Experimental findings from PubChem BioAssay (NCI) are described below.

The panel holds about 79,000 compounds, 15% with a hit somewhere; the sample as a whole holds those more often. Values without a mark were called inactive. Activity calls are given as the source filed them. Rule as the data show it: active = growth inhibition above about 70%; inactive = the rest.

A short description of the assay: NCI Yeast Anticancer Drug Screen. Data for the mec2-1 strain (AID 157). The settings on record: S. cerevisiae mec2-1 strain, at 50.0 µM, stronger effect = higher value. Here is the method: Growth inhibition of yeast strains with defined genetic alterations is measured as a screen for potential anti-cancer activity. Selected strains with alterations in DNA damage repair or cell cycle control were exposed to compounds and growth inhibition was measured relative to vehicle treated controls. The strain used in this assay is mec2-1
With `COC(=O)[C@@H]1CON(Cc2ccccc2)C1CC1(C)OCCO1` (stereo not given in full), the growth inhibition was -7.3%.

In the case of `CCOc1ccc2nc(NC(=O)C(=O)C(C#N)CC(C)(C)C=O)sc2c1` (stereo not given), the growth inhibition was -22.8%.

Consider `CSc1ccc(/C=C/c2ccnc3ccccc23)cc1`, for which the growth inhibition is 14.8%.

For `C/C(=C(/O)c1ccc(Cl)cc1)c1nc2cc(Cl)cc([N+](=O)[O-])c2[nH]c1=O`, the growth inhibition is 43.3%.

For `COc1cccc(NC(=O)CC(=O)Nc2cccc(OC)c2)c1`, the growth inhibition was 3.6%.

Consider `COc1ccc(OC)c(NC(=O)Nc2nccs2)c1`, for which the growth inhibition is 42.9%.

As for `C[C@H](CCc1nc(C#N)c(N)o1)[C@H]1CC[C@H]2[C@@H]3CCC4C[C@@H](O)CC[C@]4(C)[C@H]3C[C@@H](O)[C@]12C` (stereo not given in full), the growth inhibition was 91.6% (active).

`CC(=O)OC1CCC2(C)C3=CCC4(C)C(C(C)=O)=CCC4C3CCC2C1` (stereo not given): the growth inhibition is -21.9%.

As to `NNC(=O)C1CC1`, the growth inhibition is -25.9%.

On to `Clc1ccc(-c2nnc(-c3ccccc3)o2)cc1Cl`, for which the growth inhibition is -24.8%.

Turning to `CCCCCCCCCCCCCCCC(=O)OCC1OC(n2ccc(N)nc2=O)C(O)C1O` (stereo not given), the growth inhibition is -10.3%.

For `Cc1cc(C)c(COCc2c(C)cc(C)cc2C)c(C)c1`, the growth inhibition was 10.1%.

On to `COc1cc(/C=C(\OC(C)=O)c2ccc3c(c2)OCO3)cc(OC)c1OC`, for which the growth inhibition was -0.95%.

In the case of `CC1=CC(C)(C)NC(=S)N1c1cccc2c(S(=O)(=O)O)cccc12`, the growth inhibition is -20.8%.

Consider `O=[N+]([O-])C(Cl)C(Cl)C(Cl)=C(Cl)Cl` (stereo not given), for which the growth inhibition is 17.1%.

As to `CCOC(=O)C(C#N)(Cc1c(-c2ccccc2)[nH]c2ccccc12)NC(C)=O` (stereo not given), the growth inhibition was 0.75%.

With `Cc1ccc2ccccc2c1CC(=O)NN`, the growth inhibition is -26.8%.

In the case of `Cc1ccc2ccccc2[n+]1CC(=O)c1ccc2c(c1)OCO2`, the growth inhibition was -23.2%.

On to `COc1ccc(OC)c2cc3c(cc12)C(=O)C(C)=C(C)C3=O`, for which the growth inhibition is -2.55%.

With `COc1nc(NC2OC(COC(C)=O)C(OC(C)=O)C(OC(C)=O)C2OC(C)=O)c(-c2csc(N)n2)c(=O)n1C` (stereo not given), the growth inhibition was -26.2%.

Consider `CC(=O)Nc1ccc2c(c1)N(O)C(=O)C2(C)C`, for which the growth inhibition is 6.3%.

With `Clc1cnnc(Cl)c1N/N=C/c1ccco1`, the growth inhibition is -0.05%.

Take `CCC12C[N+]3([O-])CCc4c([nH]c5ccccc45)C(C(=O)OC)(c4cc5c(cc4OC)N(C)C4C(O)(C(=O)OC)C(OC(C)=O)C6(CC)C=CCN7CCC54C76)CC(C3)C1O2` (stereo not given): the growth inhibition is -24.1%.

Take `COC(=O)c1nc(=S)[nH]c(C(=O)OC)c1C(=O)c1ccccc1O`: the growth inhibition is 11.9%.

Consider `C[N+](C)(C)/N=C1\CC2CCC1C2` (stereo not given), for which the growth inhibition was -4.5%.

With `Cc1ccccc1C(=O)c1ccc2ccccc2c1`, the growth inhibition is 26.2%.

For the compound `Cc1cccc(C)c1NC(=O)Nc1cccc(C(F)(F)F)c1`, the growth inhibition is -29.4%.

Turning to `COc1ccccc1C(O)c1ccccc1` (stereo not given), the growth inhibition was -30.4%.

As to `COc1ccc(C2=C(C#N)C(=C(C#N)C#N)NC(N)=C2C#N)cc1`, the growth inhibition was -1.25%.

For `Cc1nc2c(Cl)cc(Cl)cc2c(Cl)c1CCCl`, the growth inhibition is 30.2%.

With `CNC(=O)N(C)C(=O)c1ccncc1C(=O)N(C(=O)NC1CCCCC1)C1CCCCC1`, the growth inhibition was 2.2%.

In the case of `CCN(C(=O)CCl)c1ccccc1`, the growth inhibition was 0.35%.

As to `C=C1C(=O)C23C(O)CC4C5(C)CCCC4(C(O)OC5)C2C(OC(C)=O)CC1C3O` (stereo not given), the growth inhibition is 8.45%.

For the compound `CCCCC[N+](CCCCC)(CCCCC)CCCCC`, the growth inhibition is -16.4%.

For the compound `Cc1ccnc2ccccc12`, the growth inhibition is 1.55%.

On to `c1ccc2sc(-c3nc4ccccc4s3)nc2c1`, for which the growth inhibition was 11.7%.

In the case of `COc1cccc(NC(=O)CC(=O)NN2C(=O)/C(=C/c3ccc(N(CCC#N)CCC#N)cc3)N=C2c2cc([N+](=O)[O-])ccc2Cl)c1`, the growth inhibition was -5.05%.

Regarding `O=C(O)CCC(=O)Nc1cc(C(F)(F)F)ccc1Cl`, the growth inhibition is 13.7%.

As for `O=C(O)CCCCC(=O)c1cc(O)ccc1O`, the growth inhibition is 10.1%.

For `Nc1nnc2cc(Br)ccc2n1`, the growth inhibition was -2.55%.
